High-throughput results as filed in PubChem.
MOR-DOR ag – OPRM1-OPRD1 heterodimerization agonism. P35372+P41143. actives 0.3% (n = 340,000). activation, % at 9.3 µM. cells, luminescence. AID 504326;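 further: 0% = vehicle-treated cells and 100% = reference agonist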
Target sequence (P35372 whole entry, looked up): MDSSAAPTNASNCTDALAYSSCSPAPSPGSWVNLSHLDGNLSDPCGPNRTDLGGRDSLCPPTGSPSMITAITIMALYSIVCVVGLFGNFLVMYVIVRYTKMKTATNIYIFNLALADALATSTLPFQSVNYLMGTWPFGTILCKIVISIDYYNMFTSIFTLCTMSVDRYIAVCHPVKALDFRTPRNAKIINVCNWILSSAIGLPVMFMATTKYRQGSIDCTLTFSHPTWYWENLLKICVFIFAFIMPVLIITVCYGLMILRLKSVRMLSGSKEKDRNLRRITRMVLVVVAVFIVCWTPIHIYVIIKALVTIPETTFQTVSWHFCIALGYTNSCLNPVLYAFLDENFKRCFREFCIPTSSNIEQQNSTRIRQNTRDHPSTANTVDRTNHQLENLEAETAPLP
Target sequence (P41143 whole entry, looked up): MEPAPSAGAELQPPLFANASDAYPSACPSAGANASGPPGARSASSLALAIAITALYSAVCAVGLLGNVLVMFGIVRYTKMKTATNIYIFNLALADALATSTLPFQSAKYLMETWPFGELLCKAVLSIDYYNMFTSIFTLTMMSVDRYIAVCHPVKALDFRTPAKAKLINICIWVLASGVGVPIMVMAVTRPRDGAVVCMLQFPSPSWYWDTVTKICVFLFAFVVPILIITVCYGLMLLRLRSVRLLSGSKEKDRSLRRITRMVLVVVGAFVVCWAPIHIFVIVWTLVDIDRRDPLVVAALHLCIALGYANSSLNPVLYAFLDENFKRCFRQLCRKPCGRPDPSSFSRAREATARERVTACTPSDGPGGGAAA
OPRM1-OPRD1 inv – inverse agonists of human mu-delta opioid receptor heterodimerization. AID 504357. cell-based MOR-DOR heterodimer luminescence, inverse agonism. inhibition, % at 9.3 µM. actives 0.21% (n = 340,000); in the data active means inhibition above about 22%, passing the limit was not always enough;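 further: 0% = cells with DMSO and 100% = wells without cells with DMSO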
HTR5A ag ctr – activates human HTR5A in OPRM1-OPRD1 agonist counter-screen. HTR5A agonist assay, luminescence, cell-based. P47898. AID 504692. actives 0.61% (n = 340,000). activation, % at 9.3 µM; in the data active means activation mostly above about 9.5%, no sharp cut-off; inactive means mostly below about 7.6%;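 further: 0% = cells with vehicle only and 100% = reference agonist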
HTR5A inv ctr – HTR5A inverse agonism, opioid heterodimer counter-screen. P47898. HTR5A cell line, luminescence. inhibition, % at 9.3 µM. actives 0.083% (n = 340,000). AID 504634; in the data active means inhibition mostly above about 23%, no sharp cut-off; inactive means mostly below about 18%;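 further: 0% = cells with DMSO and 100% = no-cell wells with DMSO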
OPRM1-D1 ag cf – confirmation of human OPRM1-OPRD1 heterodimerization agonists; cells, MOR-DOR heterodimerization, luminescence complementation; shares compounds with MOR-DOR ag; actives 45% (n = 830); activation, % at 9.3 µM;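 further: 0% = vehicle-treated cells and 100% = reference agonist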
HTR5A ag counter – counter-screen for OPRM1-OPRD1 agonists: human HTR5A agonism | shares compounds with MOR-DOR ag | HTR5A agonist counterscreen, cell luminescence | activation, % at 9.3 µM | actives 8% (n = 830) | AID 504905; in the data active means activation above about 17%;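 further: 0% = vehicle-treated cells and 100% = reference agonist response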
* marks the source's active call; other numbers are inactive results; i = inactive; · = no result given. Shown are actives, neighbours in structure and some others; about 1.1% of the full set was active somewhere. Unless noted, no stated cut-off is given here; in the data, active means activation above about 18%; inactive means the rest.

SMILES	MOR-DOR ag	OPRM1-OPRD1 inv	HTR5A ag ctr	HTR5A inv ctr	OPRM1-D1 ag cf	HTR5A ag counter
CC1OC(OC2C(O)CC(OC3C(O)CC(OC4CCC5(C)C(CCC6C5CCC5(C)C(C7=CC(=O)OC7)C(O)CC65O)C4)OC3C)OC2C)CC(O)C1O (centres undefined)	62*	-320	19*	-76	·	·
COc1ccc(C(CNC(=O)CCc2ccsc2)N(C)C)cc1 (centres undefined)	405*	i	2	13	55*	-3
CN1CC[C@]23c4c5ccc(OC6OC(C(=O)O)[C@@H](O)C(O)[C@H]6O)c4OC2C(O)C=CC3[C@H]1C5 (some centres undefined)	8	-34	4	-10	·	·
CCOC(=O)C1(CCOc2ccccc2)CCN(Cc2ccc(C)s2)CC1	33*	-171	-1	4	39*	3
Cc1cc(-c2ccccc2)cc(C)[n+]1Cc1ccccc1	53*	-299	3	3	0	1
O=C1NC(=S)NC(=O)C1c1ccccc1	-2	13	1	-2	·	·
N#CC1c2ccccc2-n2nncc2CN1C(=O)CCc1ccccc1 (centres undefined)	-2	10	1	-3	·	·
CC(=O)OC1CC[C@]2(C#N)[C@H]3CC[C@]4(C)[C@H](C5C=CC(=O)O5)CCC4(O)C3CCC2(O)C1 (some centres undefined)	51*	-246	19*	-69	18	21*
COC1=CC2[C@@H]3Cc4ccc(OC)c(O)c4[C@]2(CCN3C)CC1=O (some centres undefined)	-2	9	3	-10	·	·
CC=C(CC)C1(CCC)C(=O)NC(=S)NC1=O	-4	16	-4	17	·	·
COC(=O)C1=COC(C)C2CN3CCC4(C(=O)Nc5ccccc54)C3CC12 (centres undefined)	-1	4	1	21	·	·
C[C@]12CCC3C(CCC4=CC(O)CC[C@@]43/C=N/O)C1(O)CCC2C1=CC(=O)OC1 (some centres undefined)	69*	-355	29*	-106	38*	22*
COc1ccc(C(CNC(=O)c2ccc3c(c2)CCC3)N(C)C)cc1 (centres undefined)	400*	i	2	-7	512*	-2
CN(C)C1(CNC(=O)Nc2ccc(Cl)c(Cl)c2)CCCCC1	67*	-358	7	-19	-1	-4
CN(c1ccccc1)P(=O)(N1CC1)N1CC1	-1	4	-2	9	·	·
CC12CC[C@H]3[C@@H](CCC4(O)C[C@H](O)CCC34/C=N/NC(=O)c3ccccc3Cl)C1(O)CCC2C1=CC(=O)OC1 (some centres undefined)	-1	5	4	-13	·	·
CN(C)C1(CNC(=O)Cc2ccccc2F)CCCCC1	2	-7	-1	3	·	·
Nc1ccc(-c2ccc(N)cc2)cc1	-4	17	-2	7	·	·
CCOC(=O)C1(c2ccccc2)CCN(CCC(=O)Nc2ccccc2OC)CC1	92*	-439	7	-24	15	4
CCCCn1c(NC(=O)c2ccc(Br)o2)c(C(=O)OCC)c2nc3ccccc3nc21	-11	55*	-5	12	·	·
CC12CCC3C(CCC4(O)CC(O)CCC34C=O)C1(O)CCC2C1=CC(=O)OC1 (centres undefined)	79*	-405	29*	-113	41*	24*
CC1CC(OC(=O)c2ccccc2)(c2ccccc2)C(C)CN1C (centres undefined)	-5	25	-2	5	·	·
O=c1c2ccccc2nc(/C=C/c2ccc(O)cc2)n1-c1ccccc1O	-3	17	-3	7	·	·
CC1CN(CC(=O)c2ccccc2Cl)CC(C)O1 (centres undefined)	-1	5	-2	6	·	·
CC(=O)OC1C=CC2[C@H]3Cc4ccc(O)c5c4[C@@]2(CCN3C)C1O5 (some centres undefined)	282*	i	6	-13	-2	-1
SMILES	MOR-DOR ag	OPRM1-OPRD1 inv	HTR5A ag ctr	HTR5A inv ctr	OPRM1-D1 ag cf	HTR5A ag counter
N[C@@H]1CC[C@@]2(O)[C@H]3Cc4ccc(O)c5c4[C@@]2(CCN3CC2CC2)C1O5 (some centres undefined)	2	-10	-6	13	·	·
COc1cc2c3cc1Oc1cc(ccc1O)C[C@@H]1c4c(cc(OC)c(O)c4Oc4ccc(cc4)C[C@H]3N(C)CC2)CCN1C	34*	-189	11	-23	65*	-4
Cc1ccc(C2SCC(=O)Nc3c2c(=O)[nH]n3C2CCOC(C)(C)C2)cc1 (centres undefined)	-3	12	-3	9	·	·
CC1(C)CC(CCNCc2ccc3c(c2)OCO3)(Cc2ccccc2)CCO1 (centres undefined)	31*	-163	-1	3	28*	-4
CNC(=S)N1CCn2cccc2C1c1cccnc1 (centres undefined)	-3	14	10*	-27	·	·
CCOC(=O)C1(CCc2ccccc2)CCN(Cc2ccc(NC(C)=O)cc2)CC1	293*	i	-1	2	372*	0
Clc1cccc(CNCCc2ccc3c(c2)OCO3)c1	2	-11	-5	19	·	·
O=C(c1cn(Cc2ccccc2)c2ccccc12)C1CC1	1	-6	11*	-28	·	·
C[C@@H]1O[C@@H](O[C@@H]2C=C3CCC4C(CC[C@]5(C)[C@@H](c6ccc(=O)oc6)CC[C@]45O)[C@@]3(C)CC2)[C@H](O)[C@H](O)[C@H]1O (some centres undefined)	71*	-382	30*	-106	34*	27*
CC12CC[C@H]3[C@@H](CCC4(O)C[C@H](O)CCC34/C=N/NC(=O)c3ccccc3O)C1(O)CCC2C1=CC(=O)OC1 (some centres undefined)	35*	-184	9	-30	9	0
CC(=O)OC1CC(OC2C(O)CC(OC3C(O)CC(OC4CCC5(C)C(CCC6C5CCC5(C)C(C7=CC(=O)OC7)C(O)CC65O)C4)OC3C)OC2C)OC(C)C1OC1OC(CO)C(O)C(O)C1O (centres undefined)	72*	-369	19*	-75	38*	28*
COC12CCC3(CC1C(C)(O)C(C)(C)C)[C@H]1Cc4ccc(OC5OC(C(=O)O)[C@@H](O)C(O)[C@H]5O)c5c4[C@@]3(CCN1CC1CC1)C2O5 (some centres undefined)	18*	-73	6	-14	84*	3
CC(NCc1cccc(Cl)c1Cl)C(O)c1ccccc1 (centres undefined)	-1	4	8	-20	·	·
CC(CN1CCOCC1)OC(=O)Cc1ccccc1 (centres undefined)	-2	8	0	5	·	·
CC1[C@H]2Cc3ccc(O)cc3[C@]1(C)CCN2CCc1ccccc1 (some centres undefined)	339*	i	-8	19	315*	0
